Reference: PubChem BioAssay (NCI)
Compounds without any hit were thinned out: in the full panel of roughly 83,000, 20% have a hit.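 Assay: single dose, 48 h. Readout: percent growth (0 = no net growth; negative = cell death). Active: <10.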 Activity calls are given as the source filed them.

These compounds were tested on SNB-75 CNS (assay: NCI-60 one-dose screen, 48 h (100 = growth as untreated, 0 = no growth, -100 = all killed)). Conditions: 10 µM unless noted.
In the case of `CC(C)(C)c1[nH]nc2c1C(c1cc3ccccc3[nH]c1=O)Nc1cc(C(=O)OCc3ccccc3)ccc1N2` (stereo unspecified), the growth is reported as 71.7% (inactive). With `COc1ccc2nc(-c3c(-c4ccccc4)nc4ncccn34)[nH]c2c1` the growth was 78.1% (inactive). In the case of `O=C1NC(=Nc2ccc(S(=O)(=O)Nc3nccs3)cc2)S/C1=C\c1coc2ccccc2c1=O`, the growth is reported as 55.9% (inactive). With `CC(C)=CCC[C@](C)(O)[C@H]1CC[C@]2(C)[C@@H]1CC[C@@H]1[C@@]3(C)C/C(=C/c4ccc(Br)cc4)C(=O)C(C)(C)[C@@H]3CC[C@]12C` the growth was -50.3% (active). With `O=c1c2sc3ncc(Br)cc3c2ncn1-c1cccc(Cl)c1` the growth was 16.4% (inactive). `O=Cc1nc2ccccc2[nH]1` was tested, and the growth was 80% (inactive). For `CCc1ccc(-c2ccc(Nc3ccccc3)nn2)cc1S(N)(=O)=O`, the growth was 123% (inactive). `COc1ccc(-c2nc3ccccn3c2-c2nc3ccc(Cl)cc3[nH]2)cc1` was tested, and the growth was 67.5% (inactive). For `Cn1cc(-c2nc(-c3c[nH]c4ncccc34)cs2)c2ccccc21`, the growth was 77.6% (inactive). For `COc1ccc2c(c1)C/C(=C\c1cc(-c3ccc4c(c3)OCO4)n[nH]1)C2=O`, the growth was 55.1% (inactive). In the case of `Nc1ccc(Br)cn1`, the growth is reported as 87.3% (inactive). In the case of `Cc1nn(-c2ccc(Br)cc2)c2nc3[nH]c(=O)[nH]c(=O)c3nc12`, the growth is reported as 74.6% (inactive). For `Cn1cc(-c2csc(-c3cn(C(=O)OC(C)(C)C)c4ccccc34)n2)c2cccnc21`, the growth was 57.7% (inactive). With `CC(C)(C)c1ccc(OCCCCCCCN2CCNCC2)cc1` the growth was 51.8% (inactive). `Nc1ccc(Cl)cn1` was tested, and the growth was 80.2% (inactive). `Cc1ccc(-c2nc([P+](c3ccccc3)(c3ccccc3)c3ccccc3)c(N3CCOCC3)o2)cc1` was tested, and the growth was 0.0247% (active). In the case of `c1ccc2[nH]c(-c3cc(-c4ccc5c(c4)OCO5)n[nH]3)nc2c1`, the growth is reported as 33.8% (inactive). In the case of `Nc1c(C(=O)Nc2cccc(Br)c2)sc2nc3c(cc12)C(=O)CCC3`, the growth is reported as -4.52% (active). With `COc1cccc(NC(=O)c2sc3nc4c(cc3c2N)C(=O)CCC4)c1` the growth was -0.688% (active). With `C=C(C)[C@@H]1CC[C@]2(C)[C@H](CC=C3[C@@H]4CC(C)(C)CC[C@]4(C=O)CC[C@]32C)[C@@]1(C)CCCN` the growth was 87.8% (inactive). `CC(C)(C)c1cc(-n2c(-c3ccc(Cl)cc3)nc3cc(C(=O)Nc4ccc(Cl)cc4)ccc32)n[nH]1` was tested, and the growth was 60.7% (inactive). With `O=c1c(CNc2ccc(S(=O)(=O)Nc3nccs3)cc2)coc2ccccc12` the growth was 73.8% (inactive). `COc1cc(-c2cc(-c3nc4ccc(F)cc4[nH]3)[nH]n2)cc(OC)c1OC` was tested, and the growth was 15.2% (inactive). With `O=C1C(Cl)=C(Nc2ccc(S(=O)(=O)c3ccc(NC4=C(Cl)C(=O)c5ccccc5C4=O)cc3)cc2)C(=O)c2ccccc21` the growth was 57.7% (inactive). For `Fc1ccc2nc(-c3cc(-c4ccc5c(c4)OCO5)n[nH]3)[nH]c2c1`, the growth was 35.6% (inactive). For `O=c1c(CNc2ccc(S(=O)(=O)Nc3ncccn3)cc2)coc2ccccc12`, the growth was 79.4% (inactive). With `COc1ccc(-c2cc(/C=C/C(=O)c3ccc(N)cc3)[nH]n2)cc1` the growth was -0.764% (active). With `COC(=O)[C@]12CC[C@@H](C(=O)/C=C/c3cccnc3)[C@@H]1[C@H]1CC[C@@H]3[C@@]4(C)C/C(=C/c5cccnc5)C(=O)C(C)(C)[C@@H]4CC[C@@]3(C)[C@]1(C)CC2` the growth was -98.7% (active). In the case of `NC1(N)C=CC2=C(C=C1)C1(N)C3=C(C=CC(N)(N)C=C3)N2C2(N)C3=C(C=CC(N)(N)C=C3)N1C1=C2C=CC(N)(N)C=C1`, the growth is reported as 93.9% (inactive). `CCCCC(=O)OC1CCCCC1C` (stereo unspecified) was tested, and the growth was 87.6% (inactive). `COc1ccc(/C=C/C(=O)NCCO)cc1` was tested, and the growth was 80.7% (inactive). For `COc1ccc2c(c1)C/C(=C\c1cc(-c3cc(OC)c(OC)c(OC)c3)n[nH]1)C2=O`, the growth was 78.4% (inactive). With `COc1ccc(NC(=O)c2ccc3c(c2)nc(-c2cc4ccccc4[nH]c2=O)n3-c2cc(C(C)(C)C)[nH]n2)cc1` the growth was 76.2% (inactive). `COc1ccc2nc(-c3cc(-c4cc(OC)c(OC)c(OC)c4)n[nH]3)[nH]c2c1` was tested, and the growth was -2.76% (active). With `Nc1nc2c(c(=O)[nH]1)C(c1ccc3c(c1)OCO3)C=C(C(=O)O)N2` (stereo unspecified) the growth was 85.6% (inactive). `COc1ccc(-c2cc(/C=C/C(=O)c3ccc(OC)c(OC)c3)[nH]n2)cc1` was tested, and the growth was 9.56% (active). `COc1cc2c(cc1OC)C(=O)/C(=C/c1cc(-c3ccc4c(c3)OCO4)n[nH]1)C2` was tested, and the growth was -4.64% (active). In the case of `COc1cc(-c2cc(-c3nc4ccccc4[nH]3)[nH]n2)cc(OC)c1OC`, the growth is reported as 51.9% (inactive).

What follows are compounds tested on SNB-19 CNS in the same assay as above. Conditions: 10 µM unless noted.
In the case of `CC(C)(C)c1[nH]nc2c1C(c1cc3ccccc3[nH]c1=O)Nc1cc(C(=O)OCc3ccccc3)ccc1N2` (stereo unspecified), the growth is reported as 61.7% (inactive). For `COc1ccc2nc(-c3c(-c4ccccc4)nc4ncccn34)[nH]c2c1`, the growth was 101% (inactive). In the case of `O=C1NC(=Nc2ccc(S(=O)(=O)Nc3nccs3)cc2)S/C1=C\c1coc2ccccc2c1=O`, the growth is reported as 98.5% (inactive). In the case of `CC(C)=CCC[C@](C)(O)[C@H]1CC[C@]2(C)[C@@H]1CC[C@@H]1[C@@]3(C)C/C(=C/c4ccc(Br)cc4)C(=O)C(C)(C)[C@@H]3CC[C@]12C`, the growth is reported as 95.2% (inactive). For `O=c1c2sc3ncc(Br)cc3c2ncn1-c1cccc(Cl)c1`, the growth was 89.5% (inactive). For `O=Cc1nc2ccccc2[nH]1`, the growth was 101% (inactive). For `CCc1ccc(-c2ccc(Nc3ccccc3)nn2)cc1S(N)(=O)=O`, the growth was 105% (inactive). `COc1ccc(-c2nc3ccccn3c2-c2nc3ccc(Cl)cc3[nH]2)cc1` was tested, and the growth was 96.2% (inactive). For `Cn1cc(-c2nc(-c3c[nH]c4ncccc34)cs2)c2ccccc21`, the growth was 92.8% (inactive). For `COc1ccc2c(c1)C/C(=C\c1cc(-c3ccc4c(c3)OCO4)n[nH]1)C2=O`, the growth was 92.5% (inactive). `Nc1ccc(Br)cn1` was tested, and the growth was 107% (inactive). In the case of `Cc1nn(-c2ccc(Br)cc2)c2nc3[nH]c(=O)[nH]c(=O)c3nc12`, the growth is reported as 104% (inactive). `Cn1cc(-c2csc(-c3cn(C(=O)OC(C)(C)C)c4ccccc34)n2)c2cccnc21` was tested, and the growth was 83.3% (inactive). `CC(C)(C)c1ccc(OCCCCCCCN2CCNCC2)cc1` was tested, and the growth was 54.4% (inactive). `Nc1ccc(Cl)cn1` was tested, and the growth was 107% (inactive). In the case of `Cc1ccc(-c2nc([P+](c3ccccc3)(c3ccccc3)c3ccccc3)c(N3CCOCC3)o2)cc1`, the growth is reported as 11.5% (inactive). `c1ccc2[nH]c(-c3cc(-c4ccc5c(c4)OCO5)n[nH]3)nc2c1` was tested, and the growth was 68.3% (inactive). For `Nc1c(C(=O)Nc2cccc(Br)c2)sc2nc3c(cc12)C(=O)CCC3`, the growth was 32.7% (inactive). With `COc1cccc(NC(=O)c2sc3nc4c(cc3c2N)C(=O)CCC4)c1` the growth was 41.6% (inactive). For `C=C(C)[C@@H]1CC[C@]2(C)[C@H](CC=C3[C@@H]4CC(C)(C)CC[C@]4(C=O)CC[C@]32C)[C@@]1(C)CCCN`, the growth was 89.1% (inactive). In the case of `CC(C)(C)c1cc(-n2c(-c3ccc(Cl)cc3)nc3cc(C(=O)Nc4ccc(Cl)cc4)ccc32)n[nH]1`, the growth is reported as 60.2% (inactive). With `O=c1c(CNc2ccc(S(=O)(=O)Nc3nccs3)cc2)coc2ccccc12` the growth was 95.4% (inactive). `COc1cc(-c2cc(-c3nc4ccc(F)cc4[nH]3)[nH]n2)cc(OC)c1OC` was tested, and the growth was 70.8% (inactive). `O=C1C(Cl)=C(Nc2ccc(S(=O)(=O)c3ccc(NC4=C(Cl)C(=O)c5ccccc5C4=O)cc3)cc2)C(=O)c2ccccc21` was tested, and the growth was 44.8% (inactive). For `Fc1ccc2nc(-c3cc(-c4ccc5c(c4)OCO5)n[nH]3)[nH]c2c1`, the growth was 72.1% (inactive). `O=c1c(CNc2ccc(S(=O)(=O)Nc3ncccn3)cc2)coc2ccccc12` was tested, and the growth was 94.2% (inactive). For `COc1ccc(-c2cc(/C=C/C(=O)c3ccc(N)cc3)[nH]n2)cc1`, the growth was 27.6% (inactive). With `COC(=O)[C@]12CC[C@@H](C(=O)/C=C/c3cccnc3)[C@@H]1[C@H]1CC[C@@H]3[C@@]4(C)C/C(=C/c5cccnc5)C(=O)C(C)(C)[C@@H]4CC[C@@]3(C)[C@]1(C)CC2` the growth was -87.6% (active). `NC1(N)C=CC2=C(C=C1)C1(N)C3=C(C=CC(N)(N)C=C3)N2C2(N)C3=C(C=CC(N)(N)C=C3)N1C1=C2C=CC(N)(N)C=C1` was tested, and the growth was 101% (inactive). With `CCCCC(=O)OC1CCCCC1C` (stereo unspecified) the growth was 100% (inactive). With `COc1ccc(/C=C/C(=O)NCCO)cc1` the growth was 111% (inactive). `COc1ccc2c(c1)C/C(=C\c1cc(-c3cc(OC)c(OC)c(OC)c3)n[nH]1)C2=O` was tested, and the growth was 91.9% (inactive). `COc1ccc(NC(=O)c2ccc3c(c2)nc(-c2cc4ccccc4[nH]c2=O)n3-c2cc(C(C)(C)C)[nH]n2)cc1` was tested, and the growth was 75.4% (inactive). `COc1ccc2nc(-c3cc(-c4cc(OC)c(OC)c(OC)c4)n[nH]3)[nH]c2c1` was tested, and the growth was 50.1% (inactive). `Nc1nc2c(c(=O)[nH]1)C(c1ccc3c(c1)OCO3)C=C(C(=O)O)N2` (stereo unspecified) was tested, and the growth was 104% (inactive). For `COc1ccc(-c2cc(/C=C/C(=O)c3ccc(OC)c(OC)c3)[nH]n2)cc1`, the growth was 27% (inactive). With `COc1cc2c(cc1OC)C(=O)/C(=C/c1cc(-c3ccc4c(c3)OCO4)n[nH]1)C2` the growth was 9.31% (active). With `COc1cc(-c2cc(-c3nc4ccccc4[nH]3)[nH]n2)cc(OC)c1OC` the growth was 86.9% (inactive).
